{"source": "paper PMC7862700", "about": "“An all-to-all approach to the identification of sequence-specific readers for epigenetic DNA modifications on cytosine”", "assay_in_all_cases": "DAPPL (digital affinity profiling via proximity ligation, sequencing); 10 mM Tris-HCl pH 7.5, 50 mM NaCl, 1 mM DTT, 4% glycerol, room temperature, 30 min; GST-TFs on glutathione beads, 16-mer random dsDNA library, 0.1% formaldehyde crosslink after washing; high values mean tight binding", "conditions_in_all_cases": "protein: recombinant; tags: N-terminal GST; dsDNA, one strand shown", "key": {"ELK1": {"target": "T1, ELK1 (Homo sapiens, UniProt P19419 1-428)", "T1 sequence": "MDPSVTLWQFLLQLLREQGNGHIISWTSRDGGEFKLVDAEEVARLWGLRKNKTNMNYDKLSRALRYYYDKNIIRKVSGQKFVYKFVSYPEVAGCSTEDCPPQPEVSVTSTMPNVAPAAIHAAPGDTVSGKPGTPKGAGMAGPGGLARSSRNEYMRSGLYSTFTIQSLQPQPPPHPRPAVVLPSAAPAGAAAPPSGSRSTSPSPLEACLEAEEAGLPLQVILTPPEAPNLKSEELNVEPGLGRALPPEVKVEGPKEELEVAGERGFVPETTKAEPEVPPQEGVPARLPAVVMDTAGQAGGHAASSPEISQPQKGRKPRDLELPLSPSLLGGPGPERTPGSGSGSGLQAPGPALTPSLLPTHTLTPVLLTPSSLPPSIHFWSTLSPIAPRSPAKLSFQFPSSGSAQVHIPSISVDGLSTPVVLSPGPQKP", "summary_of_the_method": "(§1)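 Pools were built from human transcription factors expressed in yeast as GST fusions, captured on glutathione beads and DNA-barcoded, along with a tag-only sample. Incubation with 200 nmole of a 16-mer random double-stranded DNA library lasted 30 min at room temperature in Tris/NaCl/DTT/glycerol buffer, and was followed by washing, 0.1% formaldehyde crosslinking, proximity ligation, PCR amplification and Illumina NextSeq500 sequencing. Binding signal is the quotient of each hexamer's read frequency for a factor and its frequency for the tag-only sample.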"}, "GABPA": {"target": "T2, GABPA (Homo sapiens, UniProt Q06546 1-454)", "T2 sequence": "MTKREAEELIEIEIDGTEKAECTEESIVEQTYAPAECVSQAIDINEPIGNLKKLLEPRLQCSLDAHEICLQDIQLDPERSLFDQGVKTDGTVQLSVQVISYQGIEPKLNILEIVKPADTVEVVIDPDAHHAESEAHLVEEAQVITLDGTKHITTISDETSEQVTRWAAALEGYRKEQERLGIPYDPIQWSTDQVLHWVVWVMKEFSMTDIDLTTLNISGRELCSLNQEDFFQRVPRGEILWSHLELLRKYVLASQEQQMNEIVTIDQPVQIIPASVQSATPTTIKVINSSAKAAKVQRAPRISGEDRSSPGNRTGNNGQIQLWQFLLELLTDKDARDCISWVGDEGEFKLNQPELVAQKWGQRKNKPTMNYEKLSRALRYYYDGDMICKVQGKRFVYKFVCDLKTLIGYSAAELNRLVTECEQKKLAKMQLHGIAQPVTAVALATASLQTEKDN", "summary_of_the_method": "as §1"}, "ERG": {"target": "T3, ERG (Homo sapiens, UniProt P11308 1-479)", "T3 sequence": "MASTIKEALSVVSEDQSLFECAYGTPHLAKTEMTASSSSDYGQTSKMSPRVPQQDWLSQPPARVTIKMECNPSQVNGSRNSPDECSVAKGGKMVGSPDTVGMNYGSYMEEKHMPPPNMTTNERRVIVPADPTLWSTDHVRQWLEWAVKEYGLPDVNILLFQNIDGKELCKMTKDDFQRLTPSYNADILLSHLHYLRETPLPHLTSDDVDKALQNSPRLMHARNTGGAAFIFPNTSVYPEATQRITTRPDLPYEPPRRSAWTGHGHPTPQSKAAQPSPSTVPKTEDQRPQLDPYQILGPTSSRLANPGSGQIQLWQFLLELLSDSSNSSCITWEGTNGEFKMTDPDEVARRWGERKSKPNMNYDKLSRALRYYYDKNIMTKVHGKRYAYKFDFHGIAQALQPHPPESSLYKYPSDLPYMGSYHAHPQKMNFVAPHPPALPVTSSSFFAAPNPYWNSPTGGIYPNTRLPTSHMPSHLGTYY", "summary_of_the_method": "as §1"}, "ELF1": {"target": "ELF1 (Homo sapiens, UniProt P32519 1-619)", "sequence (P32519 whole entry)": "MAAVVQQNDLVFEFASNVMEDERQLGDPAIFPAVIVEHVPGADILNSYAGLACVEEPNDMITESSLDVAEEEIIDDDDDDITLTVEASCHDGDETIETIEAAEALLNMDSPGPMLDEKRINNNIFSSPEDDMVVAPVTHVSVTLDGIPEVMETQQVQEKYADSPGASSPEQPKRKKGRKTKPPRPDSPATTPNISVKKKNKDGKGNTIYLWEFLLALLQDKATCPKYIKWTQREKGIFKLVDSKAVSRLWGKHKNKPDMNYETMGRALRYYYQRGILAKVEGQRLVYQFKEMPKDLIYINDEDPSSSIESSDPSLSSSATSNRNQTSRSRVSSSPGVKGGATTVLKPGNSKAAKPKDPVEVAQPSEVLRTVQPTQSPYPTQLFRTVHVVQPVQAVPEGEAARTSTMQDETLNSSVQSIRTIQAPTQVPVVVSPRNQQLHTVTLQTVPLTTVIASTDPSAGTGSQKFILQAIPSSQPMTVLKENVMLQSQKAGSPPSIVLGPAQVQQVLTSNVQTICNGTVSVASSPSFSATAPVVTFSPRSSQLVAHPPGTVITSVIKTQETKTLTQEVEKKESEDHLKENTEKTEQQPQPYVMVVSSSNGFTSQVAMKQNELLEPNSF", "summary_of_the_method": "as §1"}, "EHF": {"target": "T4, EHF (Homo sapiens, UniProt Q9NZC4 1-300)", "T4 sequence": "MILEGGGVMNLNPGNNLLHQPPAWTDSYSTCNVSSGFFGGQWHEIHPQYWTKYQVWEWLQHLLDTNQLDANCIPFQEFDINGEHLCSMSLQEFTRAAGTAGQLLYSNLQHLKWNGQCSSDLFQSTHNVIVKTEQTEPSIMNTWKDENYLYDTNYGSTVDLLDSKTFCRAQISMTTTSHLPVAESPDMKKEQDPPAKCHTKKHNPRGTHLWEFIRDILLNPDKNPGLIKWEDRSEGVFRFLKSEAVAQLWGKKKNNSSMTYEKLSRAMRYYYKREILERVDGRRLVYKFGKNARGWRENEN", "summary_of_the_method": "as §1"}, "SPIB": {"target": "SPIB (Homo sapiens, UniProt Q01892 1-262)", "sequence (Q01892 whole entry)": "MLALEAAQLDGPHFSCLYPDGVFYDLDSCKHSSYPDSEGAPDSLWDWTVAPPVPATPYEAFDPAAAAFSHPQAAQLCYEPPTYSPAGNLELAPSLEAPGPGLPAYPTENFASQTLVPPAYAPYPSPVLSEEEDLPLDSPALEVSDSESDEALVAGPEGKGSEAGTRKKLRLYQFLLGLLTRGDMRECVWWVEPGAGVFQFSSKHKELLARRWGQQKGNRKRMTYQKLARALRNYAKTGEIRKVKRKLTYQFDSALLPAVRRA", "summary_of_the_method": "as §1"}, "ETV5": {"target": "ETV5 (Homo sapiens, UniProt P41161 1-510)", "sequence (P41161 whole entry)": "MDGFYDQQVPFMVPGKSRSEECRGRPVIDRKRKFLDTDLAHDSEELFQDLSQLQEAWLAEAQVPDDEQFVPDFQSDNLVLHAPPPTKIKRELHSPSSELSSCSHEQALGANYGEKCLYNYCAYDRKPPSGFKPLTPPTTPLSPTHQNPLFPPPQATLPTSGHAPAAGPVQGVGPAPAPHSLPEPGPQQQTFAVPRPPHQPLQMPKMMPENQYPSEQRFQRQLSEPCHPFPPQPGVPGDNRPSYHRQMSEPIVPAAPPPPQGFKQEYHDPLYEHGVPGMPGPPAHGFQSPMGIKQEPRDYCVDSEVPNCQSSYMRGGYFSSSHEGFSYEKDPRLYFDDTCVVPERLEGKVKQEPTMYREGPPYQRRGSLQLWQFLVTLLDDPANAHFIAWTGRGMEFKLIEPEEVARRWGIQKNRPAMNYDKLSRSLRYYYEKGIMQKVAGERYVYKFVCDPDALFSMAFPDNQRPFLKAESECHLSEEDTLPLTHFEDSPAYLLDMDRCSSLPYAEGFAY", "summary_of_the_method": "as §1"}, "ELF4": {"target": "ELF4 (Homo sapiens, UniProt Q99607 1-663)", "sequence (Q99607 whole entry)": "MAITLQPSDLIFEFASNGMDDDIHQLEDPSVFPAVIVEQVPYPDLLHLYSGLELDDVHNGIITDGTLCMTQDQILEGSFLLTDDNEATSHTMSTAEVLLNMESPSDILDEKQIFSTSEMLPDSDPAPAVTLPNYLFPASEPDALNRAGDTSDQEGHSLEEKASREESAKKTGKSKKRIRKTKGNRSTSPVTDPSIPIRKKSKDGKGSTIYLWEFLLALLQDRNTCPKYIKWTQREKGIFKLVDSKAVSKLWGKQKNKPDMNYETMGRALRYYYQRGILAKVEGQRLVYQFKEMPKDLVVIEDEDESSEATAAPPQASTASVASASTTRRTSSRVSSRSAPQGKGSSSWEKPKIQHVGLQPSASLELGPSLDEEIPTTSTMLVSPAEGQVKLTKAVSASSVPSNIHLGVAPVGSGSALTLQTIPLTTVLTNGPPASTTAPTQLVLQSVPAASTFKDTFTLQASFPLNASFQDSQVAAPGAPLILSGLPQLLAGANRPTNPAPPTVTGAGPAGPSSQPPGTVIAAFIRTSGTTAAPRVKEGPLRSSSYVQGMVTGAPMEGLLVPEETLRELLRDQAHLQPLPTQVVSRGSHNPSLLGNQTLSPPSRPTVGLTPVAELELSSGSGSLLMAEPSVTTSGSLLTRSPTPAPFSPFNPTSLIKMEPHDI", "summary_of_the_method": "as §1"}, "ELK4": {"target": "T5, ELK4 (Homo sapiens, UniProt P28324-2 1-405)", "T5 sequence": "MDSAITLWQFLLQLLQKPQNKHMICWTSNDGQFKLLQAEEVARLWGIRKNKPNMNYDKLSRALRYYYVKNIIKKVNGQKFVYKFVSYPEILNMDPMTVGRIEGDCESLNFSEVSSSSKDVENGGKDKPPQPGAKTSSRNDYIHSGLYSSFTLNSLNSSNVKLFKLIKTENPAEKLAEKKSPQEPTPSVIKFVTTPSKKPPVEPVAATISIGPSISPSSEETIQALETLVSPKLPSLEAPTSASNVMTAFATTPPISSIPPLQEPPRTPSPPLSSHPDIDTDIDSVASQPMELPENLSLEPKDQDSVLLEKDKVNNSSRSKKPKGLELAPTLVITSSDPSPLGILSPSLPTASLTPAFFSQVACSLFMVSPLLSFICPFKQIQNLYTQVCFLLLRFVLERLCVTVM", "summary_of_the_method": "as §1"}, "ETV2": {"target": "T6, ETV2 (Homo sapiens, UniProt O00321 1-342)", "T6 sequence": "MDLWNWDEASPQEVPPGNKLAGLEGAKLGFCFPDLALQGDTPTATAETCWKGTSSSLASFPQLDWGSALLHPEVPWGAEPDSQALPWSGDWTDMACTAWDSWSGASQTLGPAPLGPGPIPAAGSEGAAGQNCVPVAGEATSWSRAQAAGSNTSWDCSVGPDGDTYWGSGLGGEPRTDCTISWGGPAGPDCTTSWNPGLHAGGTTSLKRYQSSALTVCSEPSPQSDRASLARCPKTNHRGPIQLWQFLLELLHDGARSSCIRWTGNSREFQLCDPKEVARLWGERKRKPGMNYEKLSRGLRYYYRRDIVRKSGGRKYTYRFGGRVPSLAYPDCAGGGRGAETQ", "summary_of_the_method": "as §1"}, "ETV1": {"target": "ETV1 (Homo sapiens, UniProt P50549 1-477)", "sequence (P50549 whole entry)": "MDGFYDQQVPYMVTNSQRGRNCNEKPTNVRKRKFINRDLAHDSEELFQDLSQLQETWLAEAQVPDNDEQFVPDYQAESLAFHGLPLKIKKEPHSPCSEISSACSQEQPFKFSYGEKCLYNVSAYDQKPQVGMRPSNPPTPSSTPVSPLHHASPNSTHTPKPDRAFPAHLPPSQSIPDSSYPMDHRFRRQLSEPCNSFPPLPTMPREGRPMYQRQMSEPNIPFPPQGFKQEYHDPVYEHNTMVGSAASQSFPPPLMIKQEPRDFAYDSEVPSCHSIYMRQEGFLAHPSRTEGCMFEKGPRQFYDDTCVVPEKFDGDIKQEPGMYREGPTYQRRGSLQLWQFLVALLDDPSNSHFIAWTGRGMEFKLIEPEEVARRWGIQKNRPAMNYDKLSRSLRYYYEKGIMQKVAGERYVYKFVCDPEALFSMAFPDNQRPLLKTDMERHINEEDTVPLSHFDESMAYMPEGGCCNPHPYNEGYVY", "summary_of_the_method": "as §1"}, "ETV3L": {"target": "T7, ETV3L (Homo sapiens, UniProt Q6ZN32 1-361)", "T7 sequence": "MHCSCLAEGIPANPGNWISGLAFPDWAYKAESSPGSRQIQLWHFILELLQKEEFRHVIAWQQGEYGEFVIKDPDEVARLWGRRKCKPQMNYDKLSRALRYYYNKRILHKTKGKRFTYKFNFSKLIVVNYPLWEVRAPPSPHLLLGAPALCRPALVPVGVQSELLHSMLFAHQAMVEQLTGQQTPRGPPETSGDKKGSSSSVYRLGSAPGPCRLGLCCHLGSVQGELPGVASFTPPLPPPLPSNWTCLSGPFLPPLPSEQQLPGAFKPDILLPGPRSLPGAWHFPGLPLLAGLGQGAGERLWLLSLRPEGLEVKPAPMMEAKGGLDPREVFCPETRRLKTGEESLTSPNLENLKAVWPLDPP", "summary_of_the_method": "as §1"}, "ETS2": {"target": "T8, ETS2 (Homo sapiens, UniProt P15036 1-469)", "T8 sequence": "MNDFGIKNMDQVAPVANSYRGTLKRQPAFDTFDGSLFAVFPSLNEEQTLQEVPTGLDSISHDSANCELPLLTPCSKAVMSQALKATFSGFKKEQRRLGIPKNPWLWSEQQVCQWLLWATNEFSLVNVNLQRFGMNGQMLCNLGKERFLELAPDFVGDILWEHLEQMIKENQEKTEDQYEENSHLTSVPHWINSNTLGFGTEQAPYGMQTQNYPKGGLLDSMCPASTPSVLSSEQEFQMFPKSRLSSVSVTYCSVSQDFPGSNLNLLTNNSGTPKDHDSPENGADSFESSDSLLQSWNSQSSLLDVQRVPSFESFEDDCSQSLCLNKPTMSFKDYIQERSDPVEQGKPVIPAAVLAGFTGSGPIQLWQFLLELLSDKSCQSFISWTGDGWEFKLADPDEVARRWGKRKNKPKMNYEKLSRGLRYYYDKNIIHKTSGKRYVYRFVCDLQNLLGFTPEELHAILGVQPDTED", "summary_of_the_method": "as §1"}, "SPDEF": {"target": "T9, SPDEF (Homo sapiens, UniProt O95238 1-335)", "T9 sequence": "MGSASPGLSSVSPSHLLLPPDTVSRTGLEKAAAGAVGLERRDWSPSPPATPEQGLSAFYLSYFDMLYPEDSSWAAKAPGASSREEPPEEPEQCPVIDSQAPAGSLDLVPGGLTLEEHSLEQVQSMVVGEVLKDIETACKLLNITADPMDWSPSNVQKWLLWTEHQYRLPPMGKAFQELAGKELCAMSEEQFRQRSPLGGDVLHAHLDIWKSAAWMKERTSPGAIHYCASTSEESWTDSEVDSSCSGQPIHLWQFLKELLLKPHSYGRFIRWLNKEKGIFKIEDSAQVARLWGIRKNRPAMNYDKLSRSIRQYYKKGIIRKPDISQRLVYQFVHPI", "summary_of_the_method": "as §1"}, "ETV7": {"target": "T10, ETV7 (Homo sapiens, UniProt Q9Y603 1-341)", "T10 sequence": "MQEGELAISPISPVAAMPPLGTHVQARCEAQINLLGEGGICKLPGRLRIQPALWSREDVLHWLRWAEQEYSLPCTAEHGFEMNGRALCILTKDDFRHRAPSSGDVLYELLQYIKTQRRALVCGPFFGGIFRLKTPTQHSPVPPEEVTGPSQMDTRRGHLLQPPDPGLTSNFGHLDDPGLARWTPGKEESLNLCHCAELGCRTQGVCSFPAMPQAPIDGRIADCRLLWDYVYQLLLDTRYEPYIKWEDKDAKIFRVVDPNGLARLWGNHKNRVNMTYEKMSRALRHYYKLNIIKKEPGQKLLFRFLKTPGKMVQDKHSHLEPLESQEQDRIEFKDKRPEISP", "summary_of_the_method": "as §1"}, "ETV3": {"target": "T11, ETV3 (Homo sapiens, UniProt P41162-2 1-143)", "T11 sequence": "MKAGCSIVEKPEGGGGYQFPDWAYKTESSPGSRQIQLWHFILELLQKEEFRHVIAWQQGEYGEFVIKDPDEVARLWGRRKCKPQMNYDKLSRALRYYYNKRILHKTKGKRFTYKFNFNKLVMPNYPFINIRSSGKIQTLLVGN", "summary_of_the_method": "as §1"}, "ETV6": {"target": "ETV6 (Homo sapiens, UniProt P41212 1-452)", "sequence (P41212 whole entry)": "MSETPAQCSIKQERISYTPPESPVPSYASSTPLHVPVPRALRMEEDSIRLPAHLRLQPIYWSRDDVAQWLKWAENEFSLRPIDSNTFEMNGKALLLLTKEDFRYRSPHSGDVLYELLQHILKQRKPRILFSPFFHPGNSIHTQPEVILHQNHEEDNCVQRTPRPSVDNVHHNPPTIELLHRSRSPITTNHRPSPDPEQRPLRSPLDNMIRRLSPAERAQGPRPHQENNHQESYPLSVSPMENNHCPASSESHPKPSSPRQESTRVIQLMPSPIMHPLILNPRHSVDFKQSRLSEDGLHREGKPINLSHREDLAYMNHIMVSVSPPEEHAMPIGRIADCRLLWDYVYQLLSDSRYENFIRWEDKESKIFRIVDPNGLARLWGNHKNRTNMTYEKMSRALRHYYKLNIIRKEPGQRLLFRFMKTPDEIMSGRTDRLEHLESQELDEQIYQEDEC", "summary_of_the_method": "as §1"}}}
{"sequence": "CTGGGC", "values": [{"measurement": "binding signal", "setting": "ELK1", "value": "1.08 fold enrichment (6-mer frequency, TF over GST control)"}, {"measurement": "binding signal", "setting": "GABPA", "value": "1.09 fold enrichment (6-mer frequency, TF over GST control)"}, {"measurement": "binding signal", "setting": "ERG", "value": "1.04 fold enrichment (6-mer frequency, TF over GST control)"}, {"measurement": "binding signal", "setting": "ELF1", "value": "1.24 fold enrichment (6-mer frequency, TF over GST control)"}, {"measurement": "binding signal", "setting": "EHF", "value": "1.01 fold enrichment (6-mer frequency, TF over GST control)"}, {"measurement": "binding signal", "setting": "SPIB", "value": "1.03 fold enrichment (6-mer frequency, TF over GST control)"}, {"measurement": "binding signal", "setting": "ETV5", "value": "1.04 fold enrichment (6-mer frequency, TF over GST control)"}, {"measurement": "binding signal", "setting": "ELF4", "value": "1.07 fold enrichment (6-mer frequency, TF over GST control)"}, {"measurement": "binding signal", "setting": "ELK4", "value": "1.11 fold enrichment (6-mer frequency, TF over GST control)"}, {"measurement": "binding signal", "setting": "ETV2", "value": "1.13 fold enrichment (6-mer frequency, TF over GST control)"}, {"measurement": "binding signal", "setting": "ETV1", "value": "1 fold enrichment (6-mer frequency, TF over GST control)"}, {"measurement": "binding signal", "setting": "ETV3L", "value": "1.12 fold enrichment (6-mer frequency, TF over GST control)"}, {"measurement": "binding signal", "setting": "ETS2", "value": "1.03 fold enrichment (6-mer frequency, TF over GST control)"}, {"measurement": "binding signal", "setting": "SPDEF", "value": "1 fold enrichment (6-mer frequency, TF over GST control)"}, {"measurement": "binding signal", "setting": "ETV7", "value": "1.24 fold enrichment (6-mer frequency, TF over GST control)"}, {"measurement": "binding signal", "setting": "ETV3", "value": "1.03 fold enrichment (6-mer frequency, TF over GST control)"}, {"measurement": "binding signal", "setting": "ETV6", "value": "1.03 fold enrichment (6-mer frequency, TF over GST control)"}]}
